Measured values from patent US20030175730, “Multivalent RNA aptamers and their expression in multicellular organisms” (published 2003).

The sequences below were run against B52 (SRp55) full length (Drosophila melanogaster, UniProt P26686 P26686:1-350) (assay: EMSA; almost a factor of three). Conditions: tags: baculovirus/Sf9 expressed, SR protein purification; label: 32P-UTP; ssRNA.
Procedure: All binding assays were performed in 20 μl volume in 1× binding buffer described above. A typical binding assay using labeled RNA contains about 20 finole of ³²P-labeled RNA probe and differing amounts (1-10 pmole) of B52 protein. A typical binding assay using the truncated versions of B52 contains 1 μl of the ³⁵S-labeled translation reaction mixture with 2 pmoles of unlabeled RNA transcript (the final concentration of RNAs in this reaction was 100 nM and concentration of the labeled B52 proteins was much lower). The reactions were allowed to equilibrate for 15-20 minutes at ambient temperature before being subjected to filter binding, gel shift, or UV crosslinking.
To determine the sequence/structure requirements for binding by B52, deletion and substitution mutations, and antisense constructs of BBS were designed in light of the shared sequence motif and predicted secondary structures (FIG. 4). These short RNA transcripts were produced by in vitro transcription of synthetic templates, and their affinity to B52 was assayed by band shift.

Sequence of B52 (SRp55) full length (P26686 other isoform, or with tags, fused parts or gaps): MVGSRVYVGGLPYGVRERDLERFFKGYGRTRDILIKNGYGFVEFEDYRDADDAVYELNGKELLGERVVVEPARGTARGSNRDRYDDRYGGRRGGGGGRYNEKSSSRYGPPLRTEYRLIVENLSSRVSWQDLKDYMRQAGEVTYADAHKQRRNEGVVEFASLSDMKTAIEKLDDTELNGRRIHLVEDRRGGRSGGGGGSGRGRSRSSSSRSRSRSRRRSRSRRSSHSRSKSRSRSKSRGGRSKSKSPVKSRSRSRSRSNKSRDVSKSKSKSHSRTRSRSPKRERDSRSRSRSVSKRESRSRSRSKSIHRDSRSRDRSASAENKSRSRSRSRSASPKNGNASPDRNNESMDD

Row | Sequence | binding signal
1 | GGACGAUCAACCAGGCGACAGU | ~3 fold lower affinity than BBS-II
